# According to PMC6919601, “Identification of Plasmodium dipeptidyl aminopeptidase allosteric inhibitors by high throughput screening” (PLoS ONE, 2019):
# About 230 (0.21%) of roughly 110,000 compounds showed an effect of 50% or more. What follows is part of a selection rich in strong results, with near analogues and random picks from the rest.
# Biological target: DPAP1 (Plasmodium falciparum, UniProt Q8IIJ9)
# Assay: primary screen, percent inhibition; read by cleavage of a fluorogenic dipeptide substrate; higher = more effect of the substance
# Design: species or system P. falciparum D10 trophozoite lysates; single well
# 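Further: 30 min substrate incubation versus DMSO and 10 µM JCP410 controls.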
# DPAP1, sequence (Q8IIJ9 whole entry, looked up): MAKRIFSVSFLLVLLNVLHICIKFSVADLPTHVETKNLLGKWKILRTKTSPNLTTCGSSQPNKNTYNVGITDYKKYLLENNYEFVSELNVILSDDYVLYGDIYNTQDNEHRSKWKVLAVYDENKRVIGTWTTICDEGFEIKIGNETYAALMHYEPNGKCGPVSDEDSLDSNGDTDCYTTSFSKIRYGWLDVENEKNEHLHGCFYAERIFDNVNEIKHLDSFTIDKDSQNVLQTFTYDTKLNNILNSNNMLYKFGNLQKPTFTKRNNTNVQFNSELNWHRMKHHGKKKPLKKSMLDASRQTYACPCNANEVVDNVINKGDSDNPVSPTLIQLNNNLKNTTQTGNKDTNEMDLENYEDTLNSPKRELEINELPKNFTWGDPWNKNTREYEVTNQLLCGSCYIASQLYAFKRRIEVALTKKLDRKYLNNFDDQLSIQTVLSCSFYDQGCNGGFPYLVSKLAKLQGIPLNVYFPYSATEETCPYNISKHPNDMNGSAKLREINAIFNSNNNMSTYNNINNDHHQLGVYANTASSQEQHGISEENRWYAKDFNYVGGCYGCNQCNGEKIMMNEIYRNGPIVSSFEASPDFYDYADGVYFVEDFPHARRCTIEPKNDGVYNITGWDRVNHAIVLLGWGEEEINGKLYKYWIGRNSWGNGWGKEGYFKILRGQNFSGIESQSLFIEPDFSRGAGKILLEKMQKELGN
row,Structure (SMILES),% Inhibition @ 10 uM [%]
1,CCCC1CCc2c(sc(NC(=O)C3CCCO3)c2C(N)=O)C1 (stereo not drawn),1.57
2,Cc1ccc(NC(=O)C(C)Oc2ccccc2C)c(C)c1 (stereo not drawn),6.79
3,Cc1ccsc1C1C(C#N)=C(N)SC(N)=C1C#N,27.5
4,Cc1ccc(O)c(/C=N/c2c(C)nn(C)c2C)c1,7.26
5,CC1(C)CC(=O)C2=C(C1)N(c1nc[nH]n1)C(N)=C(C#N)C2c1cccc(Cl)c1 (stereo not drawn),5.48
6,Cc1cc(C)c(C#N)c(S)n1,89.9
7,COc1ccc(C(=O)N2CCC(N3CCCCCC3)CC2)cc1,1.91
8,COc1ccc(NC(=O)C2=C(C)NC(=O)NC2c2ccc(C)cc2)cc1 (stereo not drawn),-2.18
9,Cc1ccc(S(=O)(=O)N2CCCC2)cc1S(=O)(=O)N1CCCC1,1.52
10,CC(C)c1ccc(/C=C2/NC(=O)NC2=O)cc1,-1.25
11,CC(C)CCOc1ccc(C(=O)CCNC(CC(C)C)C(=O)O)cc1 (stereo not drawn),30.1
12,Cn1cnc(S(=O)(=O)Nc2nnc(S)s2)c1,95.5
13,CCCCCOc1ccc(C2NC(C(=O)O)CS2)cc1 (stereo not drawn),-2.54
14,CN(C)c1ccc(NC(=O)Nc2ccc(Cl)cc2)cc1,0.51
15,COc1cccc(/C=C2/SC(=O)N(CC(=O)Nc3ccc(C)cc3)C2=O)c1O,30.1
16,O=C(CCC1CCCCC1)NC1(C(F)(F)F)NC(=O)N(Cc2ccccc2)C1=O (stereo not drawn),-3.33
17,Cc1cccc(NC(=O)C2CC3CCC2C3)n1 (stereo not drawn),-2.66

row,Structure (SMILES),% Inhibition @ 10 uM [%]
1,COc1ccc2ccccc2c1C1CC(=O)N2CN(C)CSC2=C1C#N (stereo not drawn),36.5
2,Cc1ccc2c(c1)c1nnc(S)nc1n2Cc1ccccc1,3.73
3,COc1cc(-c2nnc3sc(/C=C/c4ccccc4)nn23)cc(OC)c1OC,59.6
4,O=C(c1ccccn1)c1conc1C(=O)c1cccs1,1.82
5,COc1cc(NS(=O)(=O)c2ccc(N3C(=O)c4ccccc4C3=O)cc2)nc(OC)n1,-1.96
6,COCCCNC(=O)c1cnn2c(C(F)(F)F)cc(-c3cccs3)nc12,-2.26
7,N#Cc1ccc(-c2cccnc2)nc1SCC(=O)O,-2.45
8,Cc1ccc(C2C(C#N)=C(N)SC(N)=C2C#N)s1,55.8
9,N#Cc1c(C(F)(F)F)cc(-c2cccs2)nc1SCC(=O)Nc1ccc(C(N)=O)cc1,-7.55
10,CCn1ncc(Br)c1C(=O)Nc1ccc(S(=O)(=O)Nc2ccc(OC)cc2)cc1,-4.43
11,CC(=O)C1=C(C)OC(N)=C(C#N)C1c1cc2c(cc1[N+](=O)[O-])OCO2 (stereo not drawn),-1.29
12,O=C1CC(c2ccccc2)NC(=O)N1 (stereo not drawn),-2.86
13,O=C(c1sc(N2CCOCC2)nc1-c1ccccc1)c1c[nH]c2ccccc12,72.2
14,CCc1ccc(CNC(=O)C(CC)n2nc(C)c3sc4ccccc4c3c2=O)cc1 (stereo not drawn),90.8
15,CCCCN(C)CCNC(=O)c1cc2cc3cc(OC)ccc3nc2s1,83.9
16,COc1ccc(Br)cc1CNC(=O)c1ccc2c(c1)ncn2C1CCCC1,3.66
